ALDH1A1 block – qHTS Assay for Inhibitors of Aldehyde Dehydrogenase 1 (ALDH1A1); Aldehyde dehydrogenase 1A1 (Homo sapiens), P00352; Purified ALDH1A1, NADH fluorescence, propionaldehyde substrate; Potency, µM (highest dose often 75.3 µM), for inactives: at the top dose activity, negative = inhibition, usual class: inhibitors; hit rate 7.3% among 220,000; active = well fitted inhibition curve with a large enough effect, not every such curve was filed as active; inconclusive = small, poorly fitted or top-dose-only effect, or another doubt; inactive = no such curve, though single readings can be large or run the other way;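 note: potency is the fitted concentration of half-maximal effect; plate controls were no enzyme wells and a reference inhibitor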
Target sequence (P00352 whole entry, looked up): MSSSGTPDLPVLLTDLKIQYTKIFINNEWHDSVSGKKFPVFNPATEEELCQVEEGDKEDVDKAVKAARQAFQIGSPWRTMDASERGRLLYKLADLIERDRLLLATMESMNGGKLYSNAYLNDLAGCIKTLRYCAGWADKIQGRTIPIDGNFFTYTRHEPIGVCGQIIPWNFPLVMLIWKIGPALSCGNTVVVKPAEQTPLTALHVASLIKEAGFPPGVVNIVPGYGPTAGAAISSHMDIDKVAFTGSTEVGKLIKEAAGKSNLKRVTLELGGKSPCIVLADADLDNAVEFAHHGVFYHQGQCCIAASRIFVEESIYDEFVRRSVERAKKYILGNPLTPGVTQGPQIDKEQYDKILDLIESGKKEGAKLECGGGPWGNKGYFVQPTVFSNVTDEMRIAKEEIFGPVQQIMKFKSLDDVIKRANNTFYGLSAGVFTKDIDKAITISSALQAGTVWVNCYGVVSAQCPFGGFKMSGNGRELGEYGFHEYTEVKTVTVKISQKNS
Sfp PPTase inh – qHTS Assay for Inhibitors of Bacillus subtilis Sfp phosphopantetheinyl transferase (PPTase); 4'-phosphopantetheinyl transferase ffp (Bacillus subtilis), Q9F4F7; Biochemical Sfp PPTase activity, qHTS; Potency, µM, inactives show largest response in the series, negative = inhibition, usual class: inhibitors; hit rate 3.5% among 310,000;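 note: the enzyme is Sfp with the accession as filed and its product quenches rhodamine fluorescence; potency is the fitted concentration of half-maximal effect; 0% = enzyme reaction without inhibitor and -100% = no enzyme wells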
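Reaction rates are the 30-min fluorescence difference (ex 525, em 598 nm) in wells containing 15 nM Sfp, 5 uM rhodamine-CoA and 12.5 uM BHQ-2-YbbR at pH 7.6 with 10 mM MgCl2.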
miR-21 reporter – qHTS Assay for Modulators of miRNAs and/orActivators of miR-21; HeLa miR-21 FLuc reporter, luciferase, 48 h; Potency, µM (titrated, usually from 38.3 µM), without a hit: at the top dose activity change, positive = activation, most hits filed as activators; 340,000 tested, under 10 active; AID 2288, 2010;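 note: % of control where 0% means no effect; miR-21 action dims this reporter so a rising signal means less miR-21 action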
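Luminescence from a firefly luciferase reporter carrying a miR-21 binding site downstream, stably expressed under a CMV promoter in HeLa cells that make miR-21 endogenously, reports miRNA modulation after 48 h compound exposure up to approximately 40uM final.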
G9a block – qHTS Assay for Inhibitors of Histone Lysine Methyltransferase G9a; G9a H3K9 monomethylation, AlphaScreen, 2 h; Potency, µM (titrated, usually from 102 µM), without a hit: at the highest dose activity, negative = inhibition, hits mostly inhibitors; hit rate 8.8% among 350,000; Histone-lysine N-methyltransferase EHMT2 (Homo sapiens), Q96KQ7; AID 504332, 2011; note: potency is the fitted concentration of half-maximal effect; % is set by controls: 0 for no effect and ±100 for the full control effect; nearly all actives have a fitted effect of over 75% in size
Target sequence (Q96KQ7 913-1193 limits assumed): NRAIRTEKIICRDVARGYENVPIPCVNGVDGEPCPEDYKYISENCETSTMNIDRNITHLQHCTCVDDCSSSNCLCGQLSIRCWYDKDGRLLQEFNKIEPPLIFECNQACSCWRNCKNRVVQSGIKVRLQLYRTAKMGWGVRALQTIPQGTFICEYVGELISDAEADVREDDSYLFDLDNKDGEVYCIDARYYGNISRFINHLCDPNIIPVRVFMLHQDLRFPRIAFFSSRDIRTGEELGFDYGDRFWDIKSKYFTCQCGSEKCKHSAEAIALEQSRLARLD
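Chemiluminescent proximity detection of H3K9 monomethylation, read after 10 min bead incubation in the dark. Reaction: 20 nM G9a, 500 nM biotin-H3K9 peptide, 20 uM SAM cofactor, 2 h, room temperature, following 15 min enzyme-compound preincubation.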
KDM4E inh – qHTS Assay for Inhibitors of Human Jumonji Domain Containing 2E (JMJD2E); Lysine-specific demethylase 4E (Homo sapiens), B2RXH2; JMJD2E catalytic domain, FDH-coupled NADH fluorescence (FDH is formaldehyde dehydrogenase); hit rate 1.6% among 230,000; AID 2147, 2009; Potency, µM (series often up to 57.1 µM), for the others: at the top dose activity change, negative = inhibition, hits mostly inhibitors; active = well fitted inhibition curve with a large enough effect, not every such curve was filed as active; inconclusive = small, poorly fitted or top-dose-only effect, or another doubt; inactive = no such curve, though single readings can be large or run the other way;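 note: potency is the fitted concentration of half-maximal effect; 0% = wells with enzyme and -100% = buffer wells without enzyme; nearly all actives have a fitted effect of over 50% in size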
LMNA splice mod – qHTS Assay for Modulators of Lamin A Splicing. HeLa LMNA splicing GFP/RFP minigene ratio, 48 h. Potency, µM (series often up to 46.1 µM), without a hit: at the top dose ratio change, negative = inhibition, usual class: inhibitors. hit rate 0.01% among 200,000. AID 1487, 2009; active = well fitted inhibition curve with a large enough effect in the signal ratio, with a control signal flat, not every such curve was filed as active; inconclusive = small, poorly fitted or top-dose-only effect, or effect the other way, or a change in a side signal; the % refers to the signal ratio; note: potency is the fitted concentration of half-maximal effect; % is set by controls: 0 for no effect and ±100 for the full control effect
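S3 HeLa cells stably expressing lamin A-EGFP splicing minigene plus DsRed2, 600 cells/well, 48 h compound exposure at 37C. Laser-scanning cytometry; analysed as GFP (500-530 nm)/RFP (575-640 nm) total intensity ratio; 0.5% DMSO vehicle.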
Starred values were filed as active, the others as inactive; ? = inconclusive; / = not tested or not shown; ! = a repeat was not active; [ ] = dose if it differs, or a comment. Only some compounds are listed: those with a hit (about 13% of all), similar ones and a draw of the others. Unless noted, calls come from the whole dose curve; as a rule, active = well fitted curve in the direction sought with a large enough effect; inconclusive = small, poorly fitted or top-dose-only effect, or another doubt; inactive = no such curve, though single readings can be large; an effect the other way counts as inactive or inconclusive.

SMILES	ALDH1A1 block	Sfp PPTase inh	miR-21 reporter	G9a block	KDM4E inh	LMNA splice mod
Cc1ccc(N(Cc2cccs2)C(=O)c2ccc(OC(C)C)cc2)cc1	/	/	?	65%[59 µM]	/	?
CCCC(c1nnnn1CCOC)N(Cc1cc2cc(C)c(C)cc2[nH]c1=O)CC1CCCO1 (stereo not drawn)	?	10µM*	-8%	-16%[12.7 µM]	?	-4%
CCOc1ccc(C(=O)CSc2nnc(N)s2)cc1	-6%	3%	-39%	32µM*	9%	-3%
CCOC(=O)/C(=N/Nc1ccccc1)N1CCCc2ccccc21	-5%	6%	3%	?	-1%	-9%
CCNC(=S)NNc1nncc2ccccc12	?	4µM*	-17%	?	-10%	-3%[9.22 µM]
O=C(CCC1N=C2c3ccccc3N=C(SCc3ccccc3Cl)N2C1=O)NCc1cccs1 (stereo not drawn)	/	/	6%	-1%[59 µM]	/	9%[46 µM]
CC1CCC2C(=O)N3C(CCC(C)C3c3ccccc3Br)C(=O)N2C1c1ccc(C#CCN(C)C)cc1 (stereo not drawn)	3.5µM*	18%	/	/	/	/
CSc1ccccc1C(=O)NC1CCCN(c2ccc(C(F)(F)F)cn2)C1 (stereo not drawn)	/	8%	3%	8.9µM*	/	/
Cc1ccccc1NS(=O)(=O)c1ccc(Br)s1	/	/	?	-44%[59 µM]	/	/
CN1CCN(C(=O)CCN2C(=O)c3ccccc3S2(=O)=O)CC1	/	/	/	8%[59 µM]	/	/
CN(C)c1ncc2ncc(=O)n(Cc3cccs3)c2n1	?	1%	/	14%[12.7 µM]	/	/
O=C(/C=C\NCC(=O)c1ccccc1)c1ccc2ccccc2c1	4.5µM*	-13%	-27%	7.9µM*	18µM*	?
N#C/C(Cn1c[n+](NC(=O)Nc2ccccc2)cn1)=N/O	32µM*	?	-9%	-48%	-4%	2%
C[C@H](NC(=O)OC(C)(C)C)C(=O)N/N=C/c1cccc2nccnc12	0%	?	0%	?	?	/
CCCNC(=S)N1CCN(Cc2ccc3c(c2)OCO3)CC1	-12%	-10%	-8%	20µM*	?	-19%[46 µM]
CCOc1ccc(CNC(=O)c2cnc(SC)nc2CC)cc1	/	/	-3%	-42%[59 µM]	/	3%[46 µM]
COc1ccc(CCN(C)Cc2cccc3ccccc23)cc1OC	/	20%	-2%	16%[0.501 µM]	/	/
CCOC(=O)c1cc2c(=O)n3ccccc3nc2n(Cc2ccco2)c1=NC(=O)c1ccccc1Br	/	/	1%	14%[59 µM]	/	/
Cc1cc(Cl)cc(C)c1OCCNCc1ccccc1	/	-22%	-1%	7.9µM*	/	/
COc1ccc(NC(=O)CN(C)C(=O)CCc2c[nH]c3ccccc23)cc1	/	17%	16%	-6%	/	/
OC1CCCCC1	8%	/	/	13%[0.501 µM]	/	/
CCOC(=O)N1CCN(c2cc(=O)n(-c3ccccc3Cl)c(=O)[nH]2)CC1	-3%	6%	3%	?	-4%	3%
CC(=O)c1cccc(NC(=O)CN2CCc3cc4c(cc3C2)OCCCO4)c1	/	4%	3%	-47%	/	/
CCn1nnc(NC(=O)COc2ccc([N+](=O)[O-])cc2)n1	/	-1%	-4%	/	1%	/
CCOC(=O)c1c(NC(=O)C2c3ccccc3Oc3ccccc32)sc(C)c1C	/	/	-15%	9%[59 µM]	/	/
SMILES	ALDH1A1 block	Sfp PPTase inh	miR-21 reporter	G9a block	KDM4E inh	LMNA splice mod
COc1ccc(CCNC(=O)c2ccc(S(=O)(=O)N3CCCCC3)cc2)cc1	/	/	/	12%[2.33 µM]	/	/
Nc1sc2c(c1C(=O)c1ccccc1)CCCC2	14µM*	50µM*	-8%	?	-25%	?
Cn1c(N)c(N=O)c(=O)n(C)c1=O	/	-19%	1%	50µM*	-7%	/
CCCCN(C(=O)c1ccc2c(c1)OCO2)c1ccccc1	14µM*	-15%	8%	50µM*	1%	/
COc1ccccc1NC(=O)C1=C(C)Nc2nnnn2C1c1ccccc1OC (stereo not drawn)	-6%	11%	-4%	-21%[12.7 µM]	-14%	-4%
O=S(=O)(c1c(F)cccc1F)N1CCN(C(=S)NCc2ccc3c(c2)OCO3)CC1	4µM*	-4%	-1%	32µM*	3%	?
C/C=C1\CC2C=CC1C2 (stereo not drawn)	-13%	/	/	/	/	/
COc1ccc(NC(=O)C(C)Sc2ccccc2)cc1 (stereo not drawn)	-2%	6%	-44%	45µM*	1%	4%
Cc1ccccc1N1CCN(Cc2ccc([N+](=O)[O-])o2)CC1	/	-26%	0%	35µM*	/	/
COCc1cc(C)nc2sc3c(=O)n(-c4cc(C)ccc4C)nnc3c12	/	/	9%	2%[59 µM]	/	/
Cc1ccc(C(=O)NCCC(C)C)cc1NC(=O)c1nsc2ccccc12	/	/	-23%	7%[59 µM]	/	-2%[46 µM]
O=C(C[n+]1cn(C(F)F)c2ccccc21)c1ccc(Br)cc1	8.9µM*	-14%	-44%	-7%[59 µM]	-8%	?
CSc1nc(C)c2c(c1C#N)CCCC2	25µM*	-10%	-14%	?	1%	2%
CC(=O)N1N=C(c2c(-c3ccccc3)c3cc(Br)ccc3[nH]c2=O)CC1c1ccco1 (stereo not drawn)	/	40µM*	15%	50µM*	-11%	/
CN(C)S(=O)(=O)c1cccc(NC(=O)CSc2nc3c(cc2C#N)C(=O)CC(C)(C)C3)c1	1.4µM*	-8%	?	-15%	9%	?
Cc1cccc(-c2nnc(SCc3cc(=O)c4cccc(Cl)c4[nH]3)n2C)c1	/	/	22%	-2%[59 µM]	/	10%[46 µM]
CCOC(=O)/C(=N\Nc1ccccc1)P(=O)(c1ccccc1)c1ccccc1	/	20µM*	4%	-51%	-3%	/
COc1ccc(NC(=O)c2cc3c(=O)n(Cc4cccnc4)ccc3nc2C)cc1Cl	/	/	-22%	6%[59 µM]	/	-5%[46 µM]
S=c1[nH]nc(Cc2ccccc2)n1-c1cccc2ccccc12	?	-10%	-17%	10µM*	3%	3%
O=C(O)c1ccc(Br)cn1	?	?	0%	22µM*	?	/
